High-throughput results from PubChem.
Most compounds without a hit are left out; they make up all but 2.4% or so of the library.
CHO-K1 Ca ag: counter-screen for M1 agonists: effect in parental CHO-K1 cells; Fluo-8 calcium fluorescence; scaled to maximal ATP response, vehicle zero; activation, % at 3 µM; 0.48% of 360,000 active; in the data active = activation above about 15%;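 also: untransfected CHO-K1 host cells lacking M1 receptor as counterscreen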
CHO-K1 Ca antag: M1 antagonist counterscreen hit in parental CHO-K1 cells. ATP-induced calcium, Fluo-8 fluorescence. inhibition, % at 3 µM. 0.6% of 360,000 active;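 active = inhibition above a per-plate cutoff, the plate's mean sample inhibition plus 3 SD, cut at about 24% in these data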;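 also: 0% = DMSO plus EC80 ATP and 100% = DMSO alone without ATP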
CHRM1 antagonist: human CHRM1 antagonism | CHO-K1 hM1, Fluo-8 calcium fluorescence, ACh EC80 antagonist | inhibition, % at 3 µM | 1.3% of 360,000 active | AID 588852;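 active = percent inhibition above its own plate's cutoff, namely the mean of that plate's compound wells plus 3 SD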;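 also: peak over basal fluorescence ratio during 140 s after agonist addition; 0% = ACh EC80 plus DMSO and 100% = DMSO alone without agonist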
Target sequence (P11229 whole entry, looked up): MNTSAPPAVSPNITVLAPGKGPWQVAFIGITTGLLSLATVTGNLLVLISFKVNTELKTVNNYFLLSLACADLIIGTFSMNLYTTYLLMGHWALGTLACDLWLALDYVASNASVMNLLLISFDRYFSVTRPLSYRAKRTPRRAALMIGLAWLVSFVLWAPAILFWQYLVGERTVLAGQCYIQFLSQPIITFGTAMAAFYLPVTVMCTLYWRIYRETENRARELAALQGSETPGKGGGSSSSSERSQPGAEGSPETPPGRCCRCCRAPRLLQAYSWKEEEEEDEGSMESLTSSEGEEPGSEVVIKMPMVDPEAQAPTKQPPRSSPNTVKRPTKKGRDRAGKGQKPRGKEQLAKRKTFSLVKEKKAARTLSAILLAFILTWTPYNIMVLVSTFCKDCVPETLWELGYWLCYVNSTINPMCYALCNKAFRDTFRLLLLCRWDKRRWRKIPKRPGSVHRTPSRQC
M1 PAM: human CHRM1 positive allosteric modulation. P11229. CHO-K1 hM1, Fluo-8 calcium fluorescence, ACh EC20; 0% = ACh EC20, 100% = maximal ACh. activation, % at 3 µM. 0.088% of 360,000 active. AID 588819; in the data active = activation above about 19%, passing the limit was not always enough
M1 PAM parental: nonselective activator or artifact in parental CHO-K1 calcium assay; ATP EC20, Fluo-8 calcium fluorescence; 0% at ATP EC20, 100% at ATP max; AID 602247; activation, % at 3 µM; 0.02% of 360,000 active;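 active = activation above the run cutoff, the mean activation of all test compounds plus 3 SD, cut at about 40% in these data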;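 also: peak over basal fluorescence ratio in a 140 s read after ATP addition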
CHRM1 agonist: agonists of human M1 muscarinic receptor; CHO-K1 hM1, Fluo-8 calcium fluorescence, agonist mode; 0% DMSO, 100% acetylcholine EC100; P11229; 0.33% of 360,000 active; activation, % at 3 µM;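 active = activation above the run's mean compound activation plus 3 SD, cut at about 16% in these data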;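 also: peak over basal fluorescence ratio within a 140 s kinetic read after compound addition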
* hit, by the source's call; . = no result given.

SMILES	CHO-K1 Ca ag	CHO-K1 Ca antag	CHRM1 antagonist	M1 PAM	M1 PAM parental	CHRM1 agonist
O=C(Nc1ccccc1)Nc1ccccc1-n1ccnc1	0	-8	-8	13	17	-5
CCOC(=O)Nc1ccc2c(c1)N(C(=O)N1CCN(C)CC1)c1ccccc1S2	0	-1	97*	-23	13	-5
CCOc1ccccc1C(=O)OC(C)C(=O)Nc1ccc(S(=O)(=O)N2CCCC2)cc1 (stereo not given)	0	25*	29*	-12	-17	-5
O=C(c1cc(-c2ccc(Cl)cc2Cl)on1)N1CCN(C(=O)c2ccco2)CC1	-1	25*	-20	14	-7	8
C#CCN(C[C@@H]1[C@@H](OC(=O)NCc2ccccc2)[C@@H](OC(=O)NCc2ccccc2)CN(C(=O)OC(C)C)N1C(=O)OC(C)C)S(=O)(=O)c1ccc(C)cc1	2	-11	-3	1	15	-4
CC(OC(=O)[C@@H]1CCCN1C(=O)c1cccs1)C(=O)Nc1cccc([N+](=O)[O-])c1 (stereo not given in full)	8	-9	8	-17	-16	5
O=S1(=O)CCOC[C@H](c2ccccc2)N1Cc1cccc(Cl)c1	-1	0	-9	4	-4	-5
O=S(=O)(Nc1nc2ccccc2[nH]1)c1ccc2ccccc2c1	2	-8	65*	-22	28	-8
Cc1ccc(F)cc1C(=O)N1CCCCC1c1cc(C(=O)Nc2ccc(F)c(Cl)c2)no1 (stereo not given)	1	-4	9	-15	12	-8
COc1ccc(-n2nnc3c(=O)n(CC(=O)N4CCCc5ccccc54)cnc32)cc1	0	12	1	-2	3	-1
CN1CCC(N(C)C(=S)Nc2ccc(SC(F)F)cc2)CC1	1	-6	-1	-3	9	18*
COC(=O)c1ccc(-n2c(C)cc(C(=O)CSc3cccc[n+]3[O-])c2C)cc1	16*	-2	-9	7	8	-4
COc1ccc(CC(=O)OCC(=O)NCc2ccc(C)cc2)cc1OC	0	2	6	-1	-2	-2
Cc1c(Cl)cccc1NC(=S)N1CCCN(Cc2ccccc2F)C1	5	6	12	-7	15	3
C=CCN1C(=O)CSc2ccc(C(=O)NCc3ccc(F)cc3)cc21	5	-17	15	-10	10	-3
COC(=O)c1sccc1NC(=O)Nc1ccc(Cl)c(Cl)c1	1	29*	30	-8	-7	-1
Cc1[nH]n(-c2ccccc2)c(=S)c1C=Nc1ccc([N+](=O)[O-])cc1	0	-2	-7	5	11	-6
O=C(NC1CC1)c1cccc2c1C(=O)c1ccc(N3CCC(Cc4ccccc4)CC3)cc1S2(=O)=O	7	2	26	-11	2	21*
OC(CNCCC(c1ccccc1)c1ccccc1)COc1ccccc1 (stereo not given)	8	2	31*	-15	3	-6
Cc1ccc(NC(=O)c2ccc3nccnc3c2)c(C)c1	0	-1	0	2	-3	-3
COC(=O)CCN(C(=O)c1ccc(N2CCCC2)c([N+](=O)[O-])c1)c1ccccn1	1	-18	-4	4	21	-3
CCOC(=O)Cc1csc(NC(=O)CSc2ncnc3c2cnn3-c2ccccc2Cl)n1	4	21	28*	-12	2	0
COc1cccc(NC(=O)C2CCN(S(=O)(=O)c3ccc(N4CCCC4=O)cc3)CC2)c1	13	-8	5	-12	0	3
COc1ccc(C(=O)N2CCC(c3ccccc3)CC2)c(OC)c1OC	2	-8	-9	7	-1	-4
COc1cc(C)c(Br)cc1S(=O)(=O)NCCCN1CCOCC1	20*	6	1	-2	5	-5
SMILES	CHO-K1 Ca ag	CHO-K1 Ca antag	CHRM1 antagonist	M1 PAM	M1 PAM parental	CHRM1 agonist
CCn1c(N2CCN(C(=S)NCC(C)C)CC2)nc2ccccc21	7	-12	39*	-24	10	-7
CCCCNC(=O)c1ccc2c(c1)N(CC)C(=O)c1ccccc1S2(=O)=O	5	9	33*	-18	11	-4
O=C(Nc1cccc(F)c1)Nc1cccc(Cl)c1	16*	30*	43*	-21	-9	3
Cc1ccc(OCC(=O)NCCNC(=O)c2ccc(C)nc2)cc1	0	-10	5	2	-4	-4
O=C(Nc1ccccc1)N1CCCC(c2nc(-c3ccc(F)cc3)no2)C1 (stereo not given)	1	-7	-17	2	17	-4
Cc1ccc(-c2nnc(N3CCN(C(=O)COc4cccc(C)c4)CC3)c3ccccc23)cc1	0	-10	32	-24	10	-9
CSc1ccc(CN2CCC(CO)(Cc3ccc(Cl)cc3)CC2)cc1	3	-3	56*	-23	11	-2
CCOC(=O)COn1c(=O)c(-c2ccccc2)[n+]([O-])c2ccccc21	0	-2	-4	-1	0	-2
COc1cc(CNCc2ccc(Br)cc2)cc(OC)c1	15*	18	7	-7	-12	1
N#Cc1ccc(OCC(O)CN2CCC(C(O)(c3ccccc3)c3ccccc3)CC2)cc1 (stereo not given)	10	-14	32*	-29	7	-11
CC(C)Cn1c2c(c(O)c(C(=O)Nc3ccc(F)cc3)c1=O)CCCC2	0	25*	8	1	-5	0
CCN(CC)S(=O)(=O)c1cccc(NC(=O)COC(=O)c2cc(=O)c3ccccc3o2)c1	0	-3	2	1	16	-2
